The values below come from PubChem BioAssay AID1159506 (National Center for Advancing Translational Sciences (NCATS), 2015).

In all, about 59,000 sequences were measured (the read-out: median about -0.00055, lowest 2% from about -2 on). The sample as a whole holds a higher share of the lowest values than the screen did.

A short description of the assay: Identification of proteins required for the processing of the EWS-FLI1 nascent transcript.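 Further: robust z of luciferase light less the median z of siRNAs with the same seed.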 As to conditions: TC32 Ewing sarcoma NR0B1-luc vs CMV-luc (EWS-FLI1 target promoter against control promoter), 48 h; screened at 20 nM (by protocol). How it is done:
Ewing sarcoma (ES) cells depend on the EWS-FLI1 fusion transcription factor for cell survival. Using an assay of EWS-FLI1 activity and genome-wide siRNA screening we have identified proteins required for the processing of the EWS-FLI1 nascent transcript. Parallel genome-wide siRNA-mediated RNAi screens were conducted in Ewing sarcoma TC32 cell lines expressing a luciferase (luc) reporter protein driven by either the promoter of the EWS-FLI1 target gene NR0B1 (TC32-NR0B1-luc) or the CMV promoter (TC32-CMV-luc). Luciferase activity was assessed 48 hours post siRNA-transfection.
Twenty microl of serum-free media containing Lipofectamine RNAiMax (0.05 microl) was added to wells containing siRNA (0.8 pmol). Lipid and siRNA were allowed to complex for 45 min at ambient temperature before addition of 600 cells in RPMI-1640, 20% FBS to yield final transfection mixtures containing 20 nM siRNA in RPMI-1640, 10% FBS. Luciferase expression was measured using OneGlo (Promega, Madison, WI). The genome-wide screening campaign was conducted using Ambion's human genome library version 4.1 (Ambion, Austin TX). This library targets approximately 21000 human genes, three siRNAs per gene. Each siRNA is arrayed in an individual well of a 384-well plate. Parallel transfections were conducted in TC32-NR0B1-luc and TC32-CMV-luc cell lines and luciferase expression (OneGlo, Promega) was assayed 48 h later on a PerkinElmer Envision 2104 Multilabel plate reader (PerkinElmer, Waltham, MA). Qiagen's AllStars Negative control was incorporated on all screening plates for normalization (16 wells per plate). Qiagen, Germantown, MDsiGL4 was incorporated as a positive transfection control (16 wells per plate) on all plates. […] The raw luciferase data for the NR0B1- and CMV-luc screens were normalized and z-score-MAD transformed using standard methods (Chung et al., 2008). The miRNA-like seed sequence of every siRNA was determined and the median z-score for all siRNA sequences with the same seed sequence was calculated. This z-score was subtracted from the z-score associated with each siRNA with that seed sequence to generate a seed-adjusted z-score value (Z) that was used when the results for the three siRNAs corresponding to each gene were compared (Marine et al., 2012)
For AACGUAAUAAAAGUCUUGC against SERHL, the seed-corrected z-score was found to be 0.571.

For UCCCUGACAACUCCAGGGU against CLDN9, the seed-corrected z-score came to 0.379.

In turn, ACUAGAACAAUCUGCAUCC against ZBTB1 came in with a seed-corrected z-score of 0.122.

UUCCAUGUAACCGUCGUUC against SHE gave a seed-corrected z-score of -0.285.

Turning to UUCUGAUUCCCAAACAGUG against COMMD8, the seed-corrected z-score is -1.88.

In the case of UUCGAUACCAGCCGGUAGC against F8A2, the seed-corrected z-score is -12.9.

Consider AUCAGAAUCAGGAUAGGCC against RND2, for which the seed-corrected z-score amounted to 0.812.

UGACGUACCUAUCCACUGC against MC5R yielded a seed-corrected z-score of -0.731.

On to UGCUUAACAAGAUCUGAAC against ZNF271P, for which the seed-corrected z-score is -2.37.

The sequence UCAGUGACAACAUCACGGC against PPP2R5D registered a seed-corrected z-score of 0.201.

As to AAGCGGGAUGAAGAAAUCC against GSX2, the seed-corrected z-score was 3.22.

In turn, AAGUGGAACCGAUACUUCC against SPDYE14P yielded a seed-corrected z-score of -0.205.

UUCUUUCUGAGUCUGGUUA against RPL35 came in with a seed-corrected z-score of -3.01.

Turning to AAAAGUCCUAGCAUAUUCC against ZER1, the seed-corrected z-score was 0.406.

In turn, UCCUGAACAGGCUUAUCCC against AXIN1 registered a seed-corrected z-score of 0.946.

In turn, UUCUGGUAGAUGUGACUGC against ZNF83 had a seed-corrected z-score of -0.405.

UAGGAGAUAAAGAUAACUA against OR5B2 showed a seed-corrected z-score of -12.5.

Sequence UCAGAAGUAACAGCAGAUC against FANCG had a seed-corrected z-score of 0.307.

The sequence CACGUGGCUAUUGUGGAAC against COX6A2 returned a seed-corrected z-score of -1.45.

UGACGUACAGGUUAGCAUC against ELAVL3 yielded a seed-corrected z-score of 0.583.

On to UGACGUGAUAGCUUGAACC against EXPH5, for which the seed-corrected z-score was 0.908.

Sequence AUAGUUGCAGGAAACUUCU against LOC441907 came in with a seed-corrected z-score of -2.67.

In the case of UUUAGUGUCAGUUGAUUUG against CPXCR1, the seed-corrected z-score is 0.162.

Turning to UAGUCGUUCUUCUACAGCC against MBIP, the seed-corrected z-score was 0.411.

In the case of UUUCAUGCACCAACGGAUC against ABHD2, the seed-corrected z-score is -2.24.

In turn, UAUACUAUUGGUAAGUGCA against SND1-IT1 had a seed-corrected z-score of -0.0514.

UCAAACACGAUGGAGGUCC against SLC29A4: the seed-corrected z-score is -0.131.

AAGCUUGCCAAUACCCUGG against RPLP2 yielded a seed-corrected z-score of -2.77.

UUACUGUGCUGUCUAGACC against TMEM79 gave a seed-corrected z-score of 1.12.

On to UCUCUUCAGAGCGUGCACC against ANKRD54, for which the seed-corrected z-score is -0.161.

Consider AUCUGAGUGGAAAAAGUCC against AHNAK2, for which the seed-corrected z-score was 0.0875.

As to AAUUAUUCGACUGACAUAG against RFC4, the seed-corrected z-score was -2.19.

The sequence UCUUUUAACGACCUCCUGC against SLC35D3 had a seed-corrected z-score of 0.495.

Sequence UGCGGAUCAAGUCUGAGAC against MSH5 registered a seed-corrected z-score of -0.442.

The sequence UAGAUAAUCUUGAACCUUC against UGP2 showed a seed-corrected z-score of 0.118.

As to UGCUUUAACUGGAUACAUC against NPHP1, the seed-corrected z-score was -2.27.

Take UAAGUCAGGAUAUUCGCUC against CRELD2: the seed-corrected z-score worked out at -1.22.

AGGAAUACAAGUCAUAUGC against TFB2M: the seed-corrected z-score was 0.916.

Turning to GUUGUGACCUGUCACGAUG against CTU1, the seed-corrected z-score is -1.99.

In turn, ACAUAUAGUAUCAUUAUGG against SLC35D2 showed a seed-corrected z-score of 0.0309.

ACUUGGAAAUCUCUUUUCG against FAM117A returned a seed-corrected z-score of 0.27.

The sequence UUGUAGUACAUUAACCUUG against ANKRD26 registered a seed-corrected z-score of 0.963.

As to AGGUCUUCAAAUACCGUUG against LACTB2, the seed-corrected z-score was -2.32.

In turn, UGGUGAUUCAGAUAGCUGG against ARHGAP11A had a seed-corrected z-score of -0.84.

UGAGUUUCAGGUUCUCCGG against CAB39L gave a seed-corrected z-score of -2.64.

UCAAUGCUCAGGGAACUGC against C1orf216 yielded a seed-corrected z-score of 2.53.

In turn, UGAACAUCCAGUUCUUCCC against CHERP displayed a seed-corrected z-score of -1.4.

Regarding AUCGAUAUAAACUGCUUCC against PDE1A, the seed-corrected z-score is -2.44.

For the sequence UAAGCAGUAGAGUUAGUUC against LINC01249, the seed-corrected z-score worked out at 0.231.

AAGACUAUAAAUCAUGUAG against LMBRD1: the seed-corrected z-score was -0.385.

In turn, AUUCUUAUCCCAGCGGAGC against PGM2L1 returned a seed-corrected z-score of 0.162.

UCAGGUGGUAGGGAGGUUG against UBE2L6 registered a seed-corrected z-score of -2.37.

The sequence UGUAUCUCGAUCUUCACCG against STRN yielded a seed-corrected z-score of -0.0881.

Sequence UCCUGCUUCAGUAAAUCUC against MRPL24 had a seed-corrected z-score of -2.37.

UUGCUAUUCCUCCUGGUAG against IRF2BP2 displayed a seed-corrected z-score of -0.0854.

UUUUCUGCAGCUUUAAGGG against IL17C: the seed-corrected z-score is 1.34.

In turn, AGAGUGUCAAGCAGCAUGG against EEF1A1P33 gave a seed-corrected z-score of -2.33.

Sequence UCUUCGUUGAGUGCAUCCC against SOCS2-AS1 showed a seed-corrected z-score of -0.904.

UUCAGACUUGUUUUCACCC against POU1F1 showed a seed-corrected z-score of -0.00706.

In the case of UCCACGAAUAGCAAGUUGC against H2AFZ, the seed-corrected z-score was 0.129.

Consider UUGGGUACCUCAGUCCACG against SNRPD2P1, for which the seed-corrected z-score is -5.01.

UGCUCUCUCAGAAUCUCGC against SPA17: the seed-corrected z-score is -0.647.

UCAUUGUCCGAUGCCUUGG against SLCO1B3: the seed-corrected z-score was -0.953.

The sequence UCUGCACUUGUCAAUAUCC against MED10 gave a seed-corrected z-score of -0.53.

UAUGUUGUCACUAGUCAGC against PNPLA7 had a seed-corrected z-score of -0.38.

As to UCCUUAAUUUGAUAUUUGC against MAGEA8, the seed-corrected z-score was -0.105.
